In paper PMC7826789 (International Journal of Molecular Sciences, 2021):

How the values were obtained:
Settings in all cases: Compound Concentration (nM):1000
MET(Y1235D) = test system: MET(Y1235D)
MET = test system: MET
MINK = test system: T1, MINK
T1 construct: gene MINK1

MKK7 = test system: T2, MKK7
T2 construct: gene MAP2K7

MKNK1 = test system: MKNK1
MKNK2 = test system: MKNK2
MLCK = test system: T3, MLCK
T3 construct: gene MYLK3

MLK1 = test system: T4, MLK1
T4 construct: gene MAP3K9

MLK2 = test system: T5, MLK2
T5 construct: gene MAP3K10

MLK3 = test system: T6, MLK3
T6 construct: gene MAP3K11

MRCKA = test system: T7, MRCKA
T7 construct: gene CDC42BPA

MRCKB = test system: T8, MRCKB
T8 construct: gene CDC42BPB

MST1R = test system: MST1R
MST1 = test system: T9, MST1
T9 construct: gene STK4

MST2 = test system: T10, MST2
T10 construct: gene STK3

MST3 = test system: T11, MST3
T11 construct: gene STK24

MST4 = test system: MST4
MTOR = test system: MTOR
MUSK = test system: MUSK
MYLK2 = test system: MYLK2
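Also: KINOMEscan scanMAX binding as percent activity remaining versus control; lower means stronger binding.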

Row | SMILES | Percent Control (MET(Y1235D)) [%] | Percent Control (MET) [%] | Percent Control (MINK) [%] | Percent Control (MKK7) [%] | Percent Control (MKNK1) [%] | Percent Control (MKNK2) [%] | Percent Control (MLCK) [%] | Percent Control (MLK1) [%] | Percent Control (MLK2) [%] | Percent Control (MLK3) [%] | Percent Control (MRCKA) [%] | Percent Control (MRCKB) [%] | Percent Control (MST1R) [%] | Percent Control (MST1) [%] | Percent Control (MST2) [%] | Percent Control (MST3) [%] | Percent Control (MST4) [%] | Percent Control (MTOR) [%] | Percent Control (MUSK) [%] | Percent Control (MYLK2) [%]
1 | COc1cc(C)c(N(C)C(=O)CN(C)C)cc1Nc1nc(Nc2cccc(F)c2C(N)=O)c2cc[nH]c2n1 [GSK2219385] | 99 | 65 | 86 | 97 | 75 | 98 | 78 | 55 | 100 | 100 | 100 | 94 | 100 | 100 | 85 | 93 | 100 | 100 | 84 | 100
2 | COC(=O)Nc1nc2ccc(Oc3ccc(NC(=O)Nc4cc(C(F)(F)F)ccc4F)cc3)cc2s1.Cl [GW693917A] | 6.6 | 33 | 79 | 97 | 45 | 31 | 99 | 97 | 85 | 100 | 90 | 96 | 100 | 100 | 100 | 95 | 72 | 100 | 9.7 | 47
3 | CC1=C(C(=O)Nc2ccc3[nH]ncc3c2)C(c2ccc(Cl)c(Cl)c2)CC(=O)N1 (stereo not drawn) [GSK299115A] | 97 | 97 | 69 | 90 | 81 | 66 | 99 | 70 | 86 | 97 | 100 | 75 | 91 | 90 | 94 | 70 | 66 | 100 | 100 | 100
4 | Nc1ncnc2occ(-c3ccc(NC(=O)Nc4cc(C(F)(F)F)ccc4F)cc3)c12 [GW770249X] | 60 | 89 | 52 | 100 | 55 | 3.9 | 88 | 66 | 18 | 54 | 100 | 100 | 100 | 100 | 83 | 82 | 59 | 100 | 1.4 | 83
5 | Cc1cc(O)cc(C)c1/C=C/c1cncc(C(N)=O)c1 [GW435821X] | 100 | 100 | 87 | 100 | 69 | 31 | 100 | 100 | 56 | 100 | 100 | 100 | 100 | 100 | 100 | 100 | 69 | 100 | 100 | 100
6 | Cl.O=C(O[C@H]1CN[C@H](C#Cc2cc3ncnc(Nc4ccc5c(cnn5Cc5ccccc5)c4)c3s2)C1)N1CCOCC1 [GSK200398A] | 100 | 100 | 98 | 75 | 70 | 47 | 100 | 100 | 100 | 92 | 100 | 86 | 100 | 100 | 100 | 83 | 100 | 100 | 100 | 100
7 | CCS(=O)(=O)c1ccc(OC)c(Nc2ncc(-c3cccc(OC)c3)o2)c1 [GW580509X] | 100 | 100 | 70 | 100 | 100 | 94 | 100 | 100 | 100 | 96 | 100 | 100 | 100 | 100 | 100 | 100 | 100 | 100 | 100 | 100
8 | CC1=C(C(=O)Nc2ccc3[nH]ncc3c2)C(c2ccc3ccccc3c2)CC(=O)N1 (stereo not drawn) [GSK270822A] | 87 | 47 | 87 | 75 | 75 | 73 | 92 | 68 | 100 | 76 | 100 | 85 | 46 | 93 | 73 | 90 | 53 | 100 | 95 | 100
9 | NS(=O)(=O)c1ccc(N/N=C2\C(=O)Nc3ccc(Cl)cc32)cc1 [GW280670X] | 100 | 100 | 25 | 100 | 100 | 100 | 85 | 100 | 98 | 96 | 100 | 100 | 100 | 100 | 100 | 100 | 63 | 100 | 100 | 100
10 | C/C(Nc1ccc(S(N)(=O)=O)cc1)=C1/C(=O)Nc2ccccc21 [GW335962X] | 100 | 72 | 2.8 | 91 | 74 | 100 | 69 | 77 | 75 | 98 | 100 | 92 | 100 | 82 | 100 | 27 | 8.4 | 96 | 100 | 100
11 | CN(C)c1cc2c(Nc3ccc4c(cnn4Cc4ccccc4)c3)ncnc2cn1 [GW282974X] | 100 | 94 | 100 | 95 | 74 |  | 98 | 89 | 95 | 100 | 100 | 84 | 100 | 100 | 83 | 90 | 83 | 100 | 95 | 98
12 | O=C(Nc1n[nH]c2nc(-c3ccc(O)cc3)c(Br)cc12)C1CC1 [SB-725317] | 100 | 100 | 42 | 100 | 49 | 90 | 67 | 100 | 100 | 100 | 100 | 100 | 100 | 100 | 100 | 100 | 77 | 100 | 100 | 5.9
13 | Cl.O=C(Nc1ccc(Oc2ccc3[nH]c(NC(=O)c4ccccc4)nc3c2)cc1)Nc1cc(C(F)(F)F)ccc1F [GW709042A] | 59 | 64 | 93 | 100 | 64 | 26 | 100 | 100 | 47 | 73 | 85 | 90 | 100 | 73 | 100 | 100 | 69 | 82 | 19 | 91
14 | COc1ccc(COc2ccc(Cc3cnc(N)nc3N)cc2OC)cc1 [GW632580X] | 100 | 95 | 85 | 80 | 76 | 100 | 100 | 85 | 53 | 90 | 100 | 100 | 100 | 85 | 73 | 97 | 90 | 96 | 100 | 100
15 | COc1cc2ncn(-c3cc(O[C@H](C)c4ccccc4Cl)c(C(N)=O)s3)c2cc1OC [GSK237701A] | 71 | 78 | 55 | 97 | 73 | 77 | 97 | 64 | 95 | 92 | 89 | 96 | 94 | 43 | 0 | 93 | 91 | 100 | 89 | 45
16 | Cl.O=S1CCN(Cc2ccc(-c3ccc4ncnc(Nc5ccc(OCc6ccccc6)c(F)c5)c4c3)o2)CC1 [GW576924A] | 100 | 100 | 89 | 51 | 82 | 100 | 100 | 100 | 100 | 100 | 100 | 100 | 100 | 100 | 100 | 100 | 100 | 100 | 100 | 100
17 | CCn1c(-c2nonc2N)nc2c(C#CC(C)(C)O)nc(OCCNC)cc21.Cl [GSK949675] | 100 | 97 | 100 | 100 | 98 | 100 | 100 | 100 | 100 | 100 | 100 | 100 | 100 | 100 | 100 | 100 | 100 | 85 | 100 | 98
18 | CCS(=O)(=O)c1ccc(OC)c(Nc2ncc(-c3cccc(F)c3)o2)c1 [GW621970X] | 100 | 100 | 72 | 100 | 70 | 100 | 100 | 100 | 95 | 100 | 100 | 100 | 100 | 100 | 100 | 100 | 93 | 100 | 100 | 98
19 | COc1cccc(-n2ncc3c(N/N=C/c4ccncc4)ncnc32)c1 [GW784752X] | 94 | 91 | 67 | 100 | 47 | 59 | 98 | 100 | 73 | 100 | 100 | 100 | 100 | 100 | 100 | 93 | 74 | 100 | 100 | 91
20 | COc1ccc2[nH]c3c4[nH]c5ccc(OC)cc5c4c4c(c3c2c1)C(=O)NC4=O [GW296115X] | 76 | 78 | 1.7 | 88 | 92 | 54 | 16 | 2.2 | 83 | 5.6 | 76 | 89 | 93 | 100 | 82 | 76 | 85 | 100 | 83 | 82
